What was measured:
Format in all cases: functional
[1] = molecular target: Solute carrier family 2, facilitated glucose transporter member 1 (Homo sapiens) (UniProt P11166); test: ST_JUDE_LEISH: Cytotoxicity at 2uM final concentration against transgenic Leishmania Mexicana promastigotes LmGLUT1 that are glucose transport deficient and complemented with the human glucose transporter GLUT1. Activity is measured by DNA content using SYBR green in vitro
[2] = molecular target: Hexose transporter 1 (Plasmodium falciparum) (UniProt O97467); test: ST_JUDE_LEISH: Cytotoxicity at 2uM final concentration against transgenic Leishmania Mexicana promastigotes LmPfHT that are glucose transport deficient and complemented with the Plasmodium falciparum hexose transporter. Activity is measured by DNA content using SYBR green in vitro
[3] = molecular target: Glucose transporter (Leishmania mexicana) (UniProt O61059); test: ST_JUDE_LEISH: Cytotoxicity at 2uM final concentration against transgenic Leishmania Mexicana promastigotes LmGT2 that are glucose transport deficient and complemented with the L. Mexicana glucose transporter 2. Activity is measured by DNA content using SYBR green in vitro

Chain of Solute carrier family 2, facilitated glucose transporter member 1 (Homo sapiens) (P11166 whole entry): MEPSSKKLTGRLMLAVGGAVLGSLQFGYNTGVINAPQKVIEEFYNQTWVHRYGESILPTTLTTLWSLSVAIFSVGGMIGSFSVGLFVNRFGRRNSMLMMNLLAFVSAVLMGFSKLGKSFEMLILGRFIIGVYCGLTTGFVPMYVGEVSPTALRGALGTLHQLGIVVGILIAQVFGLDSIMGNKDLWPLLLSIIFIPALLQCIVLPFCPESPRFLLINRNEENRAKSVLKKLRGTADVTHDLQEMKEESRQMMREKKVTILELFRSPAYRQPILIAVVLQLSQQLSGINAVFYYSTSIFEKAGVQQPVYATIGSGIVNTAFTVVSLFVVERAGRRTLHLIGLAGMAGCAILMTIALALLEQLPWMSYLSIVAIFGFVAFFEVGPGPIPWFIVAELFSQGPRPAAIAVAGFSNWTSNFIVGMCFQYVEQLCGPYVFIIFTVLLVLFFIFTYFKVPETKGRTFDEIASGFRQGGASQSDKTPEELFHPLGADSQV

| Compound | inhibition [1] | inhibition [2] | inhibition [3] |
| --- | --- | --- | --- |
| Cc1cc(Nc2ccc(Cl)c(Cl)c2)n2nc(C)nc2n1 | -1.71% | -1.26% | 0.04% |
| Nc1c(Cl)cc(C(O)CNCCCCCOCCc2ccccc2)cc1C(F)(F)F (configuration not stated) | 8.73% | 4.17% | -2.01% |
| COc1cc(F)c2ncc(Cl)c(CCN3CCC(NCc4ccc5c(c4)NC(=O)CO5)CC3)c2c1 | 7.29% | 7.51% | 2.39% |
| CCNc1cc(C(=O)N[C@@H](Cc2ccccc2)[C@H](O)CN[C@@H](C)c2ccccc2)cc(N2CCCC2=O)c1 | 1.35% | 0.55% | 1.24% |
| O=C(NC1CCN(CCN2CCC(c3c[nH]c4ccccc34)CC2)CC1)c1ccc(-c2ccc(C(F)(F)F)cc2)cc1 | 59% | 19.8% | 30.2% |
| Cc1nc(-c2cccc(C(=O)Nc3cnc4ccccc4c3)c2)no1 | 5.51% | 3.53% | 3.52% |
| COc1cc2nc(C)nc(Nc3ccc(Cc4ccccc4)cc3)c2cc1OC | 4.72% | 5.93% | 3.99% |
| O=C(Nc1ccc(-c2csc(-c3nc4ccccc4[nH]3)c2)cc1)Nc1ccsc1 | 1.71% | 0.76% | 0.44% |
| Cc1noc(C)c1S(=O)(=O)N(C)Cc1ccc(-c2ccc(Cl)cc2)o1 | 1.57% | 1.24% | -2.43% |
| COc1ccc2nccc([C@@H](O)CN3CCC(NCCOc4ccccc4C#N)CC3)c2c1 | 4.87% | 2.43% | 6.46% |
| Cc1cc(C2CCN(CCCCNC(=O)c3ccc(-c4ccc(C(F)(F)F)cc4)cc3)CC2)c(C)cc1OCC#N | -0.43% | 1.3% | -0.09% |
| COc1ccc2nccc([C@@H](O)CN3CCC(NCC(O)Cc4ccccc4)CC3)c2c1 (some centres not stated) | -0.38% | -3.2% | 1.51% |
| O=C(NCCCCN1CCC(c2ccc3ccccc3c2)CC1)c1ccc(NC(=O)c2ccc(Cl)cc2)cc1 | 2.27% | 4.42% | 4.1% |
| c1ccc(CCNc2nc(NCC(c3ccccc3)c3ccccc3)c3nc[nH]c3n2)cc1 | 4.2% | 3.7% | 1.17% |
| CN1CCC[C@H]1COc1ccc(CN2CC[C@H](NC(=O)c3ccc(Cl)c(Cl)c3)C2)cc1Cl | 1.83% | 0.86% | -0.76% |
| O=C1Nc2cccc3c2C1(CCCCN1CCC(c2c[nH]c4cc(C(F)(F)F)ccc24)CC1)CCC3 (configuration not stated) | 3.89% | 1.75% | 0.54% |
| CCCOc1ccc(CCCON2C(N)=NC(N)=NC2(C)C)cc1 | 7.95% | 13% | 6.99% |
| CC(=O)C=C1CC(=O)N(C[C@@H](O)[C@H]2O[C@@H]3OC(C)(C)O[C@@H]3[C@H]2O)c2ccccc2N1 | 2.82% | 3.82% | 2.35% |
| N#Cc1cccc(CN2CCCN(c3ccc(NC(=O)c4cccs4)cc3)CC2)c1 | 4.81% | 4.44% | 4.34% |
| COc1ccc(C2CC(c3cccs3)=NN2C(=O)CNc2cccc(C#N)c2)cc1OC (configuration not stated) | 7.28% | 14.4% | 2.41% |
| O=C(NC1CCN(Cc2cccc(C(F)(F)F)c2)CC1)c1ccc(-c2cccc(C(F)(F)F)c2)s1 | 6.34% | 3.03% | 6.14% |
| Oc1cc(NCc2ccccc2NCc2ccc(Cl)c(Cl)c2)nc2ccccc12 | 2.41% | 3.68% | 3.11% |
| CC(C)CCN(Cc1cncn1Cc1cccc(Cl)c1)C(=O)c1cncc(-c2ccccc2)c1 | 5.13% | 6% | 5.78% |
| CCCc1cc(Cc2cnc(N)nc2N)cc(CCC)c1O | 2.06% | 1.83% | 1.49% |
| C=CCc1ccc(C2CCN(CCCCNC(=O)c3ccc(NC(=O)c4ccc(Cl)cc4)cc3)CC2)cc1 | 0.91% | 0.58% | 0.46% |

| Compound | inhibition [1] | inhibition [2] | inhibition [3] |
| --- | --- | --- | --- |
| CCN1C(=O)N(CCC(C)C)C2(CCN(Cc3ccc(OC)cc3O)CC2)C1=O | 5.4% | 3.01% | 3% |
| CCCC(CNC(=O)c1cc2c(Cl)cc(Cl)cc2[nH]1)CNc1cc(=O)c2ccccc2[nH]1 (configuration not stated) | 1.99% | 2.64% | 2.5% |
| CC(=O)N1N=C(c2ccc(Cl)cc2)Sc2c1nc(C1CCCCC1)n2C(C)=O | -0.67% | 0.1% | -0.39% |
| COc1cccc(NC(=O)c2ccc(NCCCN3CC(C)CC(C)C3)c([N+](=O)[O-])c2)c1 (configuration not stated) | 6.83% | 2.93% | 3.43% |
| CN1CCN(C(C(=O)NCc2cc(Cl)cc(Cl)c2)c2ccc(Nc3cccc(C(F)(F)F)c3)cc2)CC1 (configuration not stated) | 1% | -2.61% | -2.02% |
| CN1CCN(CC(=O)Nc2ccc(-c3ccc(-c4nc5cc(C(F)(F)F)ccc5[nH]4)cc3)cc2)CC1 | 2.58% | 0.64% | 1.55% |
| CCNc1cc(C(=O)N[C@@H](Cc2ccccc2)[C@H](O)CNC2(Cc3cccc(Cl)c3)CCC2)cc(N2CCCCS2(=O)=O)c1 | -0.69% | 0.65% | 2.93% |
| O=C(NC1CC1)c1ccc(N2CCC(Cc3ccccc3)CC2)nc1 | 3.46% | 4.8% | -1.16% |
| CCOc1ccc2nc(C)cc(N/N=C/c3ccccc3[N+](=O)[O-])c2c1 | 33.1% | 26.4% | 33.9% |
| CCCCCCCCn1ccc(=N)cc1 | 4.46% | 3.06% | 0.3% |
| COC(=O)c1cccc(CNCc2cccc(-c3ccc(-c4nc5cccc(C)c5[nH]4)s3)c2)c1 | 1.43% | 0.6% | 0.69% |
| CCOc1cc(C(=O)NC2CC(C)(C)N(C)C(C)(C)C2)ccc1-c1nc2cc(Cl)c(Cl)cc2[nH]1 | 5.59% | 12.6% | 7.12% |
| Cc1cccc2nc(-c3cccc(-c4ccc(NC(=O)CN5CCOCC5)cc4)c3)[nH]c12 | 4.78% | 4.5% | 2.97% |
| CCCCC(N)COc1cccc2c(-c3ccncc3)c(-c3cccc(NC(=O)Nc4ccccc4)c3)nn12 (configuration not stated) | 3.39% | 2.13% | 2.8% |
| O=C(Nc1cccc(-c2nn3ncccc3c2-c2ccnc(Nc3cccnc3)n2)c1)c1c(F)cccc1F | 1.51% | 3.78% | 2.21% |
| Nc1cc(-c2cc3c(OCc4ccccc4)cccc3[nH]2)ccn1 | 1.13% | 4.32% | 1.6% |
| COc1ccc2nccc([C@@H](O)CN3CCC(NC(=O)Cc4ccc(Br)c5ccccc45)CC3)c2c1 | 3.72% | 3.24% | 1.16% |
| Cc1cc(NC(=O)Nc2ccc(I)c(OCCN(C)C)c2)ccc1Br | 10.5% | 7.25% | 6.57% |
| O=C(Cc1cccs1)NC(CCCN1CCC(Oc2cccc(Cl)c2)CC1)c1ccc(Cl)c(Cl)c1 (configuration not stated) | 1.97% | -1.59% | -1.89% |
| COc1ccc(Nc2ncc3c(-c4ccc(NC(=O)c5cccc(C(F)(F)F)c5)cc4)c[nH]c3n2)cc1OC | 0.57% | -0.05% | -0.51% |
| O=C(NCc1cccc(C(F)(F)F)c1)[C@@H]1CCCN1C(=O)c1ccc(O)c(-c2ccc(Cl)c(Cl)c2)c1 | -0.44% | -0.25% | 0.24% |
| CCC(C)OC(=O)C1=C(C)NC2=C(C(=O)CC(c3ccc(OC)c(OC)c3)C2)C1c1ccc(C)o1 (configuration not stated) | 2.36% | 8.1% | 3.8% |
| CCCc1ccc(Cc2cnc3nc(N)nc(N)c3c2C)cc1 | 39.1% | 53.8% | 40% |
| COc1ccc(-c2nc3c(N)nc(N)nc3nc2-c2ccccc2Cl)cc1.COc1ccc(-c2nc3nc(N)nc(N)c3nc2-c2ccccc2Cl)cc1 | 9.91% | 10.5% | 6.97% |
